# Measured values from PubChem BioAssay (NCATS).
# Where “and” joins values, the source holds several entries; their conditions need not be identical. Equal entries are not always repeated. Inconclusive results are not listed. Calls of active or inactive are those of the source. Unless noted, the call rests on the fitted dose curve; in most records, active means well fitted curve in either direction with a large enough effect (not every such curve was filed as active); inconclusive means small, poorly fitted or top-dose-only effect, or another doubt; inactive means flat fitted curve, though single readings scatter.
# Columns and labels:
# [1] = biological target: Lysosomal acid glucosylceramidase (Homo sapiens) (UniProt P04062); assay: Glucocerebrosidase-p2 (AID 348; in the data active means potency below about 10 µM; further: potency means the concentration at half of the fitted maximal effect); conditions: purified GBA, blue fluorogenic substrate, 40 min
# Outline: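 Normal human glucocerebrosidase (0.2 nM) with blue fluorogenic substrate (80 uM final) in citrate/phosphate pH 5.9 with 10mM sodium taurocholate, 0.01% tween-20; 40 min RT, NaOH/glycine stop; fluorescence Ex 365/Em 440; AC50 from a titration from 0.6 nM upwards.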
# [2] = AP1 Signaling Pathway (AID 357); conditions: ME-180 AP-1-bla reporter, EGF-induced, beta-lactamase ratio, 5 h;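 further: ME-180 reporter cells stimulated with EGF at its EC50 level; on the % scale 0 is the no-effect control and ±100 the full control effect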
# Outline: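 In this screen, ME-180 cells in Opti-MEM with 0.5% dialyzed FBS received EC50 EGF and compound titrations for 5 h. AP-1 reporter beta-lactamase was detected via CCF4 ratio, giving AC50 for positive and negative modulators.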
# [3] = biological target: Cytochrome P450 1A2 (Homo sapiens) (UniProt P05177); assay: p450-cyp1a2 (AID 410; calls by dose curve; further: potency means the concentration at half of the fitted maximal effect;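 on activity change, negative = inhibition: -100% = full effect of reference inhibitor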); conditions: recombinant CYP1A2, luciferin-ME demethylation, luminescence; series mostly up to 57 µM
# Outline: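 20nM CYP1A2, 100uM Luciferin-ME (=Km), 100mM KPO4; cpd 10 min RT; +NADPH regen, 60 min RT; stop/detect 20 min; luminescence. Normalized to furafylline 57 uM = full inhibition.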
# [4] = NFAT Signaling Pathway (AID 444); conditions: Jurkat NFAT-bla M1, carbachol, beta-lactamase ratio, 5 h; at 7.69 µM (top of the series) unless noted;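 further: carbachol stimulus at about its EC50 of 1 µM final; on the % scale 0 is the no-effect control and ±100 the full control effect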
# Outline: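 Jurkat cells carrying an NFAT-driven β-lactamase reporter and co-transfected muscarinic M1 receptor were treated with compound plus carbachol (1 uM final, an EC50 level) for 5 h at 37 °C. CCF4 loading followed for 1 h at RT; 460/530 nm ratio gave %activity.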
# [5] = Stat Signaling Pathway (AID 446); conditions: ME-180 (cervical carcinoma) SIE beta-lactamase reporter, IL-6 stimulated, 5 h;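 further: ME-180 cervical cancer cells given 40 pM IL-6 alongside compound; SIE-controlled beta-lactamase reporter measured as 460/530 nm FRET emission ratio; on the % scale 0 is the no-effect control and ±100 the full control effect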
# Outline: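 Emission at 460 and 530 nm (excitation 405 nm) reports SIE-controlled beta-lactamase in ME-180 cells. Cells received compound with 40 pM IL-6 for 5 hrs at 37 C; data scaled between 300 pM IL-6 and 125 nM JAK-inhibitor controls.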
# [6] = biological target: Glucocorticoid receptor (Homo sapiens) (UniProt P04150); assay: GR-GFP Redistribution (AID 450;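 active means compounds whose dose series gives a full or clear partial fitted curve of increased nuclear translocation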; further: potency means the concentration at half of the fitted maximal effect); conditions: U2OS GR-GFP nuclear translocation, laser cytometry, 2 h
# [7] = biological target: Glucocorticoid receptor (Homo sapiens) (UniProt P04150); assay: GR-EFC Redistribution (AID 451; calls by dose curve; further: potency means the concentration at half of the fitted maximal effect); conditions: CHO-K1 GR-EFC translocation, beta-gal luminescence, 2 h
# Outline: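 CHO-K1 cells stably expressing nuclear-localized β-gal enzyme acceptor and GR fused C-terminally to the enzyme donor fragment; ligand-driven nuclear translocation restores β-gal by complementation. Compounds titrated up to 46 uM final, 2 h at 37 °C; luminescence read.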
# [8] = biological target: Mitogen-activated protein kinase 10 (Mus musculus) (UniProt Q61831); assay: JNK3 AlphaScreen Assay (AID 530); conditions: JNK3 lysate, c-Jun phosphorylation; series mostly up to 57.1 µM;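 further: kinase came from lysate of stimulated human HepG2 cells; signal reports phosphorylation of biotinylated GST-cJun 1-79 at Ser73 with 10 µM ATP; on the % scale 0 is the no-effect control and ±100 the full control effect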
# Outline: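 Biotinylated GST-cJun(1-79) served as substrate for JNK3 in HepG2 lysates stimulated with IL-1beta and TNF-alpha. ATP was 10 uM final, pH 7.6. Ser73 phosphorylation was quantified by AlphaScreen (680 nm excitation).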
# [9] = biological target: Cytochrome P450 3A4 (Homo sapiens) (UniProt P08684); assay: qHTS Assay for Inhibitors and Substrates of Cytochrome P450 3A4 (AID 884; active means well fitted curve in the direction sought with a large enough effect; an effect the other way counts as inactive or inconclusive; further: potency means the concentration at half of the fitted maximal effect; nearly all actives have a fitted effect of over 50% in size); conditions: recombinant CYP3A4, Luciferin-PPXE luminescence; series mostly up to 57.1 µM
# Outline: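 Luminescent readout of luciferin produced by CYP3A4 (20 nM) dealkylation of Luciferin-PPXE, 25 uM (its KM). NADPH-driven reaction ran 60 min at RT after 10 min compound preincubation; data scaled to 57 uM ketoconazole as 100% inhibition.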
# [10] = biological target: Cytochrome P450 3A4 (Homo sapiens) (UniProt P08684); assay: qHTS Assay for Activators of Cytochrome P450 3A4 (AID 885; active means well fitted curve in the direction sought with a large enough effect; an effect the other way counts as inactive or inconclusive; further: nearly all actives have a fitted effect of over 65% in size); conditions: recombinant CYP3A4, Luciferin-PPXE luminescence, 60 min; series mostly up to 57.1 µM
# Outline: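 Activators are scored by enhanced luminescence from CYP3A4 conversion of luciferin-PPXE (25uM, equal to KM) to luciferin, after 60 min at RT with an NADPH-regenerating system.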
# [11] = biological target: Cytochrome P450 2C19 (Homo sapiens) (UniProt P33261); assay: qHTS Assay for Inhibitors and Substrates of Cytochrome P450 2C19 (AID 899; active means well fitted curve in the direction sought with a large enough effect; an effect the other way counts as inactive or inconclusive; further: potency means the concentration at half of the fitted maximal effect; nearly all actives have a fitted effect of over 60% in size); conditions: recombinant CYP2C19, luciferin-H EGE luminescence; series mostly up to 57.1 µM
# Outline: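 Human CYP2C19 (5nM) with Luciferin-H EGE at 10uM (its KM) in 50mM KPO4 was preincubated with compound for 10 min at 37C. NADPH regeneration started a 60 min 37C reaction. Luciferin was read by luminescence, normalized to 57uM ketoconazole.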
# [12] = Confirmation and Secondary Assay for Modulators of Hemoglobin Beta Chain Splicing at IVS2 654 locus (AID 910; active means well fitted curve in the direction sought with a large enough effect; an effect the other way counts as inactive or inconclusive; further: % of control where 0% means no effect); conditions: HeLa EGFP-654 splicing reporter, GFP fluorescence, 48 h; series mostly up to 38.3 µM
# Outline: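 HeLa cells stably carrying EGFP interrupted by mutant beta-globin IVS2-654 intron (CMV-driven) were treated with compound for 2 days at 37C; corrected splicing was scored as total peak GFP intensity per well (488 nm excitation, 500-520 nm emission).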
# [13] = Confirmation and Secondary Assay for Modulators of Hemoglobin Beta Chain Splicing at IVS2 705 locus (AID 930; active means well fitted curve in the direction sought with a large enough effect; an effect the other way counts as inactive or inconclusive;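 further: HeLa cells stably expressing the EGFP-705 splicing reporter; GFP fluorescence per well restored by corrected splicing of the IVS2-705 intron in EGFP; % of control where 0% means no effect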); conditions: HeLa EGFP-705 splicing reporter, GFP fluorescence, 48 h; series mostly up to 38.3 µM
# Outline: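 HeLa cells stably carrying EGFP interrupted by mutant beta-globin intron 2 (IVS2-705) treated 2 days at 37C with compound; 500 nM antisense PNA as control. Correct splicing read as total peak GFP intensity per well by laser-scanning cytometry.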
# [14] = qHTS Assay for Lipid Storage Modulators (AID 1519; calls by dose curve); conditions: Drosophila S3 cells, BODIPY lipid droplet/cell ratio, laser cytometry, cells loaded with oleic acid
# Outline: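 Cells seeded at 5,000 per well were treated with compounds over a concentration series and loaded with oleic acid (400 uM, as added). Lipid droplet fluorescence (488 nm excitation, 500-530 nm channel) was read by laser-scanning cytometry and normalized to 20 uM Triacsin C.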
# [15] = biological target: 3',5'-cyclic-AMP phosphodiesterase 4B (Homo sapiens) (UniProt Q07343); assay: qHTS Assay for Inhibitors of PDE-IV (AID 607; active means well fitted activation curve with a large enough effect in the main read-out, with a control signal flat, not every such curve was filed as active; further: % of control where 0% means no effect); conditions: HEK293 ACTOne CNG channel cells, membrane potential fluorescence; series mostly up to 22.9 µM
# Outline: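 The readout is membrane depolarisation from a cAMP-sensing CNG channel, detected with a potential dye at ex 535/em 590. Cells were HEK293-derived (endogenous PDE-IV) at 1000 cells/well, titrated up to 22.9 uM final.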
# [16] = biological target: Ubiquitin carboxyl-terminal hydrolase 1 (Homo sapiens) (UniProt O94782); assay: Inhibitors of USP1/UAF1: Pilot qHTS (AID 504865; active means well fitted curve in the direction sought with a large enough effect; an effect the other way counts as inactive or inconclusive;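 further: rhodamine fluorescence freed from ubiquitin-rhodamine substrate followed over time; top concentration of the series differs between compounds; on the % scale 0 is the no-effect control and ±100 the full control effect; nearly all actives have a fitted effect of over 35% in size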); conditions: purified USP1/UAF1, Ub-rhodamine cleavage fluorescence; series mostly up to 54.9 µM
# Outline: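 Kinetic fluorescence assay: 1nM USP1/UAF1, 15 min compound preincubation, then 150nM Ub-Rho; 480/540 nm.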
# [17] = qHTS profiling for inhibitors of Plasmodium falciparum proliferation (AID 504749; active means well fitted curve in the direction sought with a large enough effect; an effect the other way counts as inactive or inconclusive;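 further: 0% = DMSO vehicle and full inhibition = artemisinin control; nearly all actives have a fitted effect of over 60% in size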); conditions: P. falciparum in erythrocytes, SYBR Green DNA, 72 h, at 28.7 µM (top of the series)
# Outline: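 Fluorescence of SYBR Green-bound parasite DNA, read at 485/535 nm, served as the growth measure. Infected erythrocytes were cultured with compound 72 h; artemisinin (0.29 uM) and DMSO wells defined the normalization range.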
# [18] = at 7.69 µM (top of the series) unless noted
# [19] = measured here: cell count channel max response
# [20] = measured here: lipid channel max response
# 3',5'-cyclic-AMP phosphodiesterase 4B (Homo sapiens), sequence (Q07343 whole entry, looked up): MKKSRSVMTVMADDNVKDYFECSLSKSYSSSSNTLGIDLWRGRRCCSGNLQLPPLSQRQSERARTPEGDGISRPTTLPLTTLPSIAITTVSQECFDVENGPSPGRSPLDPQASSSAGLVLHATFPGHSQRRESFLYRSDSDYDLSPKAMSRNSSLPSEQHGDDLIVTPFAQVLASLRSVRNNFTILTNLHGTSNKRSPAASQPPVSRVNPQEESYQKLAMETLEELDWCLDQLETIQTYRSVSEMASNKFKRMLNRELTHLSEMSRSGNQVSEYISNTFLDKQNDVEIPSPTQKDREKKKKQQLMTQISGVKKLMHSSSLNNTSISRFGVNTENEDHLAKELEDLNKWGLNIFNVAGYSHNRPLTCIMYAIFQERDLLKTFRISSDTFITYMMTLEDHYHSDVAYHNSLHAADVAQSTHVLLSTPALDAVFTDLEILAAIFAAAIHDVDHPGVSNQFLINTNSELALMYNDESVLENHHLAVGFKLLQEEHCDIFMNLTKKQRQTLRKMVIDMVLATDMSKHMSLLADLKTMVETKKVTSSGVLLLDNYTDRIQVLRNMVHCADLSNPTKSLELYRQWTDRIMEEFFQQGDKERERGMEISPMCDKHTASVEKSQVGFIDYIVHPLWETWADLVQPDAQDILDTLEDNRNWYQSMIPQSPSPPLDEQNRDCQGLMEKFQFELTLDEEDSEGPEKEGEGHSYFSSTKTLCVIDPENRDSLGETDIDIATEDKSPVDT
# Ubiquitin carboxyl-terminal hydrolase 1 (Homo sapiens), sequence (O94782 whole entry, looked up): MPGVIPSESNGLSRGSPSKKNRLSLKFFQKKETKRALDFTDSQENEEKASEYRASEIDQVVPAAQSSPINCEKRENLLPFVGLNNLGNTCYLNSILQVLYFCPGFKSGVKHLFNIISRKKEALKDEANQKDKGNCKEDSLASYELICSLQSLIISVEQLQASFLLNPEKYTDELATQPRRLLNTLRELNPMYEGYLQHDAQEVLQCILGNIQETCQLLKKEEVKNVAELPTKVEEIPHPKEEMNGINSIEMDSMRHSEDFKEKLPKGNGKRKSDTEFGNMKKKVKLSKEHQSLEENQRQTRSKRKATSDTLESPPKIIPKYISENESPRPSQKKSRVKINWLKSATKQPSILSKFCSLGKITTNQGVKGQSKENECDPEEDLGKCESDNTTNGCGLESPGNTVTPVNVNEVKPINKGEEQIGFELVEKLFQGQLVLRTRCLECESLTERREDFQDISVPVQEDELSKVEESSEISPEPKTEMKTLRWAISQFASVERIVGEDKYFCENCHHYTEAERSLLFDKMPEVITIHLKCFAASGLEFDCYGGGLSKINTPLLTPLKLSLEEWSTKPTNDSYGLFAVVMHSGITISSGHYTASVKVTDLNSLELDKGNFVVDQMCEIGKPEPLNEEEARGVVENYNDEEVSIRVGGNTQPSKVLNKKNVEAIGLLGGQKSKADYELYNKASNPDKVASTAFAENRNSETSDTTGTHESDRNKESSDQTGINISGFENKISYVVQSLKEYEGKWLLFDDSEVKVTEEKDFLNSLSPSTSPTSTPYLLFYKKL
# Cytochrome P450 3A4 (Homo sapiens), sequence (P08684 whole entry, looked up): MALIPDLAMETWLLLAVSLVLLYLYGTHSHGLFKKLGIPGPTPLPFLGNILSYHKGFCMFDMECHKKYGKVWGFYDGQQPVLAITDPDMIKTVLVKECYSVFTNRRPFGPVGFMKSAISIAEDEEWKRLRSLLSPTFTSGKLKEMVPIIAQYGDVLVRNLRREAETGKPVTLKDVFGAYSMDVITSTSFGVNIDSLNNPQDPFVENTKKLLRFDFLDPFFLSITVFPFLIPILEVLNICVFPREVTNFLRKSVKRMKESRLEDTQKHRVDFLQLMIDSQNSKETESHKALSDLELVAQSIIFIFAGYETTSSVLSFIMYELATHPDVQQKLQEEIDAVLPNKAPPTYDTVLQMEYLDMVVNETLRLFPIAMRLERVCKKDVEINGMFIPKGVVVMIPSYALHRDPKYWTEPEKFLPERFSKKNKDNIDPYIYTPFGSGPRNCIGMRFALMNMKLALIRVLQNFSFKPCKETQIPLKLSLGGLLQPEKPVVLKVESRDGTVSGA
# Glucocorticoid receptor (Homo sapiens), sequence (P04150 whole entry, looked up, the tested form may be a part): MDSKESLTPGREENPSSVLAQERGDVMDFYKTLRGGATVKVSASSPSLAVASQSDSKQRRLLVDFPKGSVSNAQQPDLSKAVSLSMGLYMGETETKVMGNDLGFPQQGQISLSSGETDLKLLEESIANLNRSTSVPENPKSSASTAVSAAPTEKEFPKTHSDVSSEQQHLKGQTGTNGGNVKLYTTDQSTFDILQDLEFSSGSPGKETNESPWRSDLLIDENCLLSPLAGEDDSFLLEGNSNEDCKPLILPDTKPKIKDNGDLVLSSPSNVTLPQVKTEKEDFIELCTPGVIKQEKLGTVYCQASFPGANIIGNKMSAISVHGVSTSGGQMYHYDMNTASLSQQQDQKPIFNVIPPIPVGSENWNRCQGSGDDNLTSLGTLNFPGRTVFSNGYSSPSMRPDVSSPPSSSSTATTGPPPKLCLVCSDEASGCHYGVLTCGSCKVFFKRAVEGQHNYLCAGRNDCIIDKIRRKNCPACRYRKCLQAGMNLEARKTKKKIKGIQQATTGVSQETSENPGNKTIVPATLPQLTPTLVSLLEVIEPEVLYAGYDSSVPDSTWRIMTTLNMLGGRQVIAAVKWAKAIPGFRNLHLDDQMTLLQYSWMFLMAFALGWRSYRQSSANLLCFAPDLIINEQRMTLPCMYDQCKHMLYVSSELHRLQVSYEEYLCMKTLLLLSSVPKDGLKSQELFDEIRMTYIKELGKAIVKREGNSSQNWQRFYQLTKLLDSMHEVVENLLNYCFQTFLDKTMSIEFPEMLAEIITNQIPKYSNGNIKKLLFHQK
# Cytochrome P450 1A2 (Homo sapiens), sequence (P05177 whole entry, looked up): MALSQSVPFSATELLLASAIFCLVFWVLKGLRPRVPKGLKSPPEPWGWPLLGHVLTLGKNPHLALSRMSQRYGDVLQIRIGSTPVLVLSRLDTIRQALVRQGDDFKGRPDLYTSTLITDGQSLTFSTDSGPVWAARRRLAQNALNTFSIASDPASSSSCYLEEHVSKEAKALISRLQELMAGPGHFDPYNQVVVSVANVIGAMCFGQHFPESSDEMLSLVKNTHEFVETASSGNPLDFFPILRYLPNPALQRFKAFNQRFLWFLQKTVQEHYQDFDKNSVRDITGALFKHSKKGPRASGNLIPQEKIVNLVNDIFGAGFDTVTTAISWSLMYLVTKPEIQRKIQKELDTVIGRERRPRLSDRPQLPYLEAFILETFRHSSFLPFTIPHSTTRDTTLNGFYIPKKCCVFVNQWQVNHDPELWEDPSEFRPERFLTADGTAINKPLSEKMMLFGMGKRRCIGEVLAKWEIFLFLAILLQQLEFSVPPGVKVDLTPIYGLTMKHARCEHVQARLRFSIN
# Lysosomal acid glucosylceramidase (Homo sapiens), sequence (P04062 whole entry, looked up): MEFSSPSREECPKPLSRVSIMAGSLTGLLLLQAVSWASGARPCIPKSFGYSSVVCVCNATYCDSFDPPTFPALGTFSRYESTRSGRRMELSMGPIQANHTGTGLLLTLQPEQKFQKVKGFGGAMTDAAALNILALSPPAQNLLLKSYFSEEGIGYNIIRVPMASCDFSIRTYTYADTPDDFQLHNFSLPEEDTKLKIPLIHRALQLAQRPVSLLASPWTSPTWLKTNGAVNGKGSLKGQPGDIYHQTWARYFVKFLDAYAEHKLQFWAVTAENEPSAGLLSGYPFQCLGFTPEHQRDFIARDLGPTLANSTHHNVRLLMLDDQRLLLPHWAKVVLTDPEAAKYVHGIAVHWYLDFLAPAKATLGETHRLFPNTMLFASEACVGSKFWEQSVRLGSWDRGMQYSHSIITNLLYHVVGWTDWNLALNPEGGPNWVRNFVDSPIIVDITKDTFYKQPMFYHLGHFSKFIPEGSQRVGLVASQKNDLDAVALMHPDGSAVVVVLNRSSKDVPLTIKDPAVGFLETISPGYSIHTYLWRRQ
# Cytochrome P450 2C19 (Homo sapiens), sequence (P33261 whole entry, looked up): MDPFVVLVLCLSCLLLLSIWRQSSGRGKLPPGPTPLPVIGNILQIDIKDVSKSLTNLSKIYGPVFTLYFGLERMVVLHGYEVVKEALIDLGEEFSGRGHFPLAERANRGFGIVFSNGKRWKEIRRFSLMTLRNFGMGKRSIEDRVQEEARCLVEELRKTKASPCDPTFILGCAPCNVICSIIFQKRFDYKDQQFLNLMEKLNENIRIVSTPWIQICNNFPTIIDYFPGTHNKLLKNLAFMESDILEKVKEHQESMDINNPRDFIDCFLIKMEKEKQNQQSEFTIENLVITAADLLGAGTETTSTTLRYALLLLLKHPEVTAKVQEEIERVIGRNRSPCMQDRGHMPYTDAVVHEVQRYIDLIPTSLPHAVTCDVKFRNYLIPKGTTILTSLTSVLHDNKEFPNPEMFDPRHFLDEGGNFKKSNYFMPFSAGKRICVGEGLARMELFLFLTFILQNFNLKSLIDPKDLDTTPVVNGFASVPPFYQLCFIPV
structure (smiles),measurement,setting,value
Cc1cccc(CNc2nc(-c3cccc(NS(C)(=O)=O)c3)nc3ccccc23)c1,Potency,[1],> 11.4 µM (inactive)
same,"activity change, negative = inhibition",[2]; [18],-27.3% (inactive)
same,Potency,[3],15.8 µM (active)
same,"activity change, negative = inhibition",[4],-6.18% (inactive)
same,"activity, negative = inhibition",[5]; [18],-23% (inactive)
same,Potency,[6],> 46 µM (inactive)
same,Potency,[7],> 46 µM (inactive)
same,Potency,[8],inactive
same,Potency,[9],5.01 µM (active)
same,Potency,[10],inactive
same,Potency,[11],2.51 µM (active)
same,Potency,[12],inactive
same,outcome,[13],inactive
same,"activity change, negative = inhibition",[14]; at 57.5 µM (top of the series),1.31% (inactive)
same,max response,[14]; [19],-11.9%
same,max response,[14]; [20],-11.1%
CN(C)c1ccc(-c2cc(NCc3cccnc3)ncn2)cc1,Potency,[1],> 11.4 µM (inactive)
same,"activity change, negative = inhibition",[2]; [18],-9.72% (inactive)
same,Potency,[3],0.398 µM (active)
same,"activity change, negative = inhibition",[4],5.75% (inactive)
same,"activity, negative = inhibition",[5]; [18],0.912% (inactive)
same,Potency,[6],> 46 µM (inactive)
same,Potency,[7],> 46 µM (inactive)
same,Potency,[8],inactive
same,Potency,[15],inactive
same,Potency,[9],3.16 µM (active)
same,Potency,[10],inactive
same,Potency,[12],inactive
same,outcome,[13],inactive
same,"activity change, negative = inhibition",[14]; at 57.5 µM (top of the series),7.63% (inactive)
same,max response,[14]; [19],14.7%
same,max response,[14]; [20],22.6%
same,Potency,[16],inactive
COc1ncc2nc(-c3ccc(Cl)cc3)c(=O)n(-c3ccccc3)c2n1,Potency,[1],> 11.4 µM (inactive)
same,"activity change, negative = inhibition",[2]; [18],-12.8% (inactive)
same,Potency,[3],1.58 µM (active)
same,"activity change, negative = inhibition",[4],-0.099% (inactive)
same,"activity, negative = inhibition",[5]; [18],0.109% (inactive)
same,Potency,[6],> 9.22 µM (inactive)
same,Potency,[7],> 46 µM (inactive)
same,Potency,[8],inactive
same,Potency,[15],inactive
same,"activity change, negative = inhibition",[14]; at 57.5 µM (top of the series),-0.888% (inactive)
same,max response,[14]; [19],12%
same,max response,[14]; [20],16.2%
CS(=O)(=O)Nc1cccc(-c2nc(N3CCOCC3)c3ccccc3n2)c1,Potency,[1],> 11.4 µM (inactive)
same,"activity change, negative = inhibition",[2]; [18],-11.2% (inactive)
same,Potency,[3],5.01 µM (active)
same,"activity change, negative = inhibition",[4],27.4% (inactive)
same,"activity, negative = inhibition",[5]; [18],-10.3% (inactive)
same,Potency,[6],> 46 µM (inactive)
same,Potency,[7],> 46 µM (inactive)
same,Potency,[8],inactive
same,Potency,[9],1.58 µM (active)
same,Potency,[10],inactive
same,Potency,[12],inactive
same,outcome,[13],inactive
same,"activity change, negative = inhibition",[14]; at 57.5 µM (top of the series),2.88% (inactive)
same,max response,[14]; [19],-24.3%
same,max response,[14]; [20],-22%
same,Potency,[16],inactive
Cc1nc2cnc(N(C)C)nc2n(Cc2cccs2)c1=O,Potency,[1],> 11.4 µM (inactive)
same,"activity change, negative = inhibition",[2]; [18],-12% (inactive)
same,Potency,[3],1.26 µM (active)
same,"activity change, negative = inhibition",[4],-7.11% (inactive)
same,"activity, negative = inhibition",[5]; [18],-2.49% (inactive)
same,Potency,[6],> 9.22 µM (inactive)
same,Potency,[7],> 46 µM (inactive)
same,Potency,[8],inactive
same,Potency,[10],inactive
same,"activity change, negative = inhibition",[14]; at 57.5 µM (top of the series),3.99% (inactive)
same,max response,[14]; [19],10.1%
same,max response,[14]; [20],16.8%
CN1CCCC[C@@H]1CCN1c2ccccc2Sc2ccc(S(C)=O)cc21 (some centres undefined),Potency,[1],> 11.4 µM (inactive)
same,"activity change, negative = inhibition",[2]; at 7.69 µM (top of the series),-6.82% (inactive)
same,"activity change, negative = inhibition",[2]; at 17.2 µM (top of the series),10.1% (inactive)
same,Potency,[3],inactive
same,"activity change, negative = inhibition",[4],1.36% (inactive)
same,"activity, negative = inhibition",[5]; at 7.69 µM (top of the series),0.0805% (inactive)
same,"activity, negative = inhibition",[5]; at 17.2 µM (top of the series),-1.79% (inactive)
same,Potency,[6],> 20.6 µM (inactive) and > 46 µM (inactive)
same,Potency,[8],inactive
same,Potency,[15],inactive
same,"activity change, negative = inhibition",[14]; at 25.7 µM (top of the series),-3.11% (inactive)
same,max response,[14]; [19],-6.84%
same,max response,[14]; [20],-7.46%
same,Potency,[16],inactive
same,"activity, negative = inhibition",[17]; parasite line A,1.72% (inactive)
same,"activity, negative = inhibition",[17]; parasite line B,1.85% (inactive)
